# PubChem BioAssay (NCI)
# “And” between values parts separate entries of the source, which are not always exact repeats. Equal entries are not always repeated. The panel holds about 83,000 compounds, 20% with a hit somewhere; the sample as a whole holds those more often.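 A percent growth of 40 corresponds to 60% growth inhibition; 0 means no net growth; -100 means all cells died. Active threshold: below 10.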 Unmarked numbers belong to inactive results. The source made the active and inactive calls.
# Test system: PC-3 prostate
# Assay: NCI-60 one-dose screen, 48 h (100 = growth as untreated, 0 = no growth, -100 = all killed)
# Conditions: 10 µM unless noted
row,SMILES,growth
1,CC(=O)OC(C)C(=O)NCC(C)O (configuration not stated),96.6%
2,Nc1cc(N)c(N)cc1N,92.7%
3,c1ccc(CNCCNCc2ccccc2)cc1,92.4%
4,CC(=O)NCC(=O)c1ccc([N+](=O)[O-])cc1,98.4%
5,O=C(O)CCCl,96.8%
6,Oc1ccc(Cc2ccccc2Cl)c(O)c1,82.5%
7,COc1ccc(Nc2ccc3ccccc3c2)cc1,71.5%
8,Cc1cc(-c2ccc(N=Nc3ccc4c(S(=O)(=O)O)cc(S(=O)(=O)O)c(N)c4c3O)c(C)c2)ccc1N=Nc1ccc2c(S(=O)(=O)O)cc(S(=O)(=O)O)c(N)c2c1O,81.9%
9,CCCCCCCCCCCCCCCc1ccc(N)c(OC2OC(CO)C(O)C(O)C2O)c1 (configuration not stated),58.3%
10,CC1=C/C(O)CC(=O)Cc2nc(co2)C(=O)N2CCC=C2C(=O)OC(C(C)C)C(C)/C=C\C(=O)NC/C=C\1 (configuration not stated),71.5%
11,Cl,106%
12,CCCCOC(=O)/C=C\C(=O)NC(N)=O,83%
13,CCCCCCCCCCCCCCCCC(C(=O)O)C(O)(CC(=O)O)C(=O)O (configuration not stated),110% and 19.8%
14,CCc1cc(C)cc(O)c1,97.1%
15,c1ccc2c(c1)OC1OC2Oc2ccccc21,91.6%
16,CC(C)NC(=O)N/C=C(\C#N)C(N)=O,94.9%
17,O=[N+]([O-])c1cccc(SSc2cccc([N+](=O)[O-])c2)c1,82.6%
18,CC(C)C(C)(C)c1ccc(O)cc1,93.1%

row,SMILES,growth
1,ClCCOCCOc1ccc(C2CCCCC2)cc1,101%
2,Cc1cc2ccccc2cn1,95.3% and 96%
3,N#CC(C#N)N=Nc1ccc(Cl)cc1,54.7%
4,O=CN1CCCCC1,106%
5,C/C(=C\c1ccccc1)c1ccccn1,98.7%
6,OC1COC(OCc2ccccc2)C(O)C1O (configuration not stated),105%
7,OCC1OC(O)C(O)C(O)C1O (configuration not stated),92.2%
8,COc1ccc(C(=O)CC(c2ccccc2)C(C#N)c2ccccc2)cc1 (configuration not stated),64.8%
9,NC1CCC(C(=O)O)CC1 (configuration not stated),93.3% and 86.9%
10,Nc1ccc2c(O)cc(S(=O)(=O)O)cc2c1,85.5%
11,CN1CNC(=O)NC1,94% and 87.2%
12,COc1ccc(N/C=C/C2=[N+](C)c3ccccc3C2(C)C)c(OC)c1,87.6%
13,N#CC(C#N)N=Nc1cc(Cl)ccc1Cl,106%
14,Nc1nc(N)c2[nH]cnc2n1,79.3%
15,Cc1cc(-c2cc(C)c(O)c(C)c2)cc(C)c1O,80.9%
16,Fc1ccc([I+]c2ccc(F)cc2)cc1,63.5%
17,COc1cc(C(O)C2C(=O)OCC2C2(c3ccc4c(c3)OCO4)SCCCS2)cc(OC)c1OC (configuration not stated),84.1%
18,OCCN1CCCCCCC1,93.5%

# Test system: SK-MEL-5 melanoma
# Assay: as above
# Conditions: 10 µM unless noted
row,SMILES,growth
1,Nc1cc(N)c(N)cc1N,-92.7% (active)
2,c1ccc(CNCCNCc2ccccc2)cc1,107%
3,CC(=O)NCC(=O)c1ccc([N+](=O)[O-])cc1,103%
4,O=C(O)CCCl,99.2%
5,Oc1ccc(Cc2ccccc2Cl)c(O)c1,97.7%
6,COc1ccc(Nc2ccc3ccccc3c2)cc1,73.8%
7,Cc1cc(-c2ccc(N=Nc3ccc4c(S(=O)(=O)O)cc(S(=O)(=O)O)c(N)c4c3O)c(C)c2)ccc1N=Nc1ccc2c(S(=O)(=O)O)cc(S(=O)(=O)O)c(N)c2c1O,94.1%
8,CCCCCCCCCCCCCCCc1ccc(N)c(OC2OC(CO)C(O)C(O)C2O)c1 (configuration not stated),111%
9,CC1=C/C(O)CC(=O)Cc2nc(co2)C(=O)N2CCC=C2C(=O)OC(C(C)C)C(C)/C=C\C(=O)NC/C=C\1 (configuration not stated),96.7%
10,Cl,105%
11,CCCCOC(=O)/C=C\C(=O)NC(N)=O,99.8%
12,Cn1cnc([N+](=O)[O-])c1Sc1ncn[nH]1,104%
13,CCCCCCCCCCCCCCCCC(C(=O)O)C(O)(CC(=O)O)C(=O)O (configuration not stated),107%
14,CCc1cc(C)cc(O)c1,105%
15,c1ccc2c(c1)OC1OC2Oc2ccccc21,103%
16,CC(C)NC(=O)N/C=C(\C#N)C(N)=O,101%
17,O=[N+]([O-])c1cccc(SSc2cccc([N+](=O)[O-])c2)c1,99.4%
18,CC(C)C(C)(C)c1ccc(O)cc1,99.9%

row,SMILES,growth
1,ClCCOCCOc1ccc(C2CCCCC2)cc1,98.8%
2,Cc1cc2ccccc2cn1,101% and 109%
3,N#CC(C#N)N=Nc1ccc(Cl)cc1,79.6%
4,O=CN1CCCCC1,100%
5,C/C(=C\c1ccccc1)c1ccccn1,103%
6,OC1COC(OCc2ccccc2)C(O)C1O (configuration not stated),101%
7,OCC1OC(O)C(O)C(O)C1O (configuration not stated),110%
8,COc1ccc(C(=O)CC(c2ccccc2)C(C#N)c2ccccc2)cc1 (configuration not stated),86.6%
9,NC1CCC(C(=O)O)CC1 (configuration not stated),102% and 103%
10,Nc1ccc2c(O)cc(S(=O)(=O)O)cc2c1,96.6% and 104%
11,CN1CNC(=O)NC1,113% and 95.9%
12,COc1ccc(N/C=C/C2=[N+](C)c3ccccc3C2(C)C)c(OC)c1,90.9%
13,N#CC(C#N)N=Nc1cc(Cl)ccc1Cl,106%
14,Nc1nc(N)c2[nH]cnc2n1,98.1%
15,Cc1cc(-c2cc(C)c(O)c(C)c2)cc(C)c1O,73.9%
16,Fc1ccc([I+]c2ccc(F)cc2)cc1,52.2%
17,COc1cc(C(O)C2C(=O)OCC2C2(c3ccc4c(c3)OCO4)SCCCS2)cc(OC)c1OC (configuration not stated),99.1%
18,OCCN1CCCCCCC1,102%
